Drawing on PubChem BioAssay (EPA / NIEHS), this text covers AC50 and outcome for six compounds.

Read-out in assay [1]: Interleukin-8 (IL8), CXCL8 (gene 3576)
Put plainly: BSK_CASM3C_IL8: BioMAP Diversity Plus: CASM3C Assay for Interleukin-8 (IL8) Biomarker Activity (AID 2283042).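 Note: IL-8 protein level quantified by ELISA.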 The conditions noted are these: primary human coronary artery smooth muscle cells; actives raise or lower the signal.

Read-out in assay [2]: Human Leukocyte Antigen - DR isotype (HLADR), HLA-DRA (gene 3122)
The assay can be described thus: BSK_CASM3C_HLADR: BioMAP Diversity Plus: CASM3C Assay for Human Leukocyte Antigen - DR isotype (HLADR) Biomarker Activity (AID 2283043).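 Note: cell-surface HLA-DR protein level quantified by ELISA.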 The conditions noted are these: primary human coronary artery smooth muscle cells; actives raise or lower the signal.

Read-out in assay [3]: Macrophage colony-stimulating factor (MCSF), CSF1 (gene 1435)
The assay can be described thus: BSK_CASM3C_MCSF: BioMAP Diversity Plus: CASM3C Assay for Macrophage colony-stimulating factor (MCSF) Biomarker Activity (AID 2283044).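 Note: M-CSF protein amount quantified by ELISA after 24 h exposure.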 The conditions noted are these: primary human coronary artery smooth muscle cells; actives raise or lower the signal.

Read-out in assay [4]: Low-density lipoprotein receptor (LDLR), LDLR (gene 3949)
The assay can be described thus: BSK_CASM3C_LDLR: BioMAP Diversity Plus: CASM3C Assay for Low-density lipoprotein receptor (LDLR) Biomarker Activity (AID 2283045).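 Note: LDLR protein level on the cell surface quantified by ELISA.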 The note with it: primary human coronary artery smooth muscle cells; actives raise or lower the signal.

Read-out in assay [5]: Monocyte Chemoattractant Protein-1 (MCP1), CCL2 (gene 6347)
The assay can be described thus: BSK_CASM3C_MCP1: BioMAP Diversity Plus: CASM3C Assay for Monocyte Chemoattractant Protein-1 (MCP1) Biomarker Activity (AID 2283046).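 Note: MCP-1 level quantified by ELISA 24 h after dosing.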 The note with it: primary human coronary artery smooth muscle cells; actives raise or lower the signal.

The nature of assay [6]: BSK_CASM3C_Proliferation: Cell Proliferation Assessment in the BioMAP Diversity Plus: CASM3C Assay (AID 2283047).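 Note: sulforhodamine B total protein stain as relative cell number at 560 nm; sub-confluent cells exposed 48 h before staining; fitted both ways against DMSO so gain or loss of cell number.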 The conditions noted are these: primary human coronary artery smooth muscle cells.
Read-out in assay [7]: Monokine induced gamma interferon (MIG), CXCL9 (gene 4283)
Put plainly: BSK_CASM3C_MIG: BioMAP Diversity Plus: CASM3C Assay for Monokine induced gamma interferon (MIG) Biomarker Activity (AID 2283048).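 Note: MIG protein level measured by ELISA.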 The conditions noted are these: primary human coronary artery smooth muscle cells; actives raise or lower the signal.

Read-out in assay [8]: serum amyloid A (SAA), SAA1 (gene 6288)
Put plainly: BSK_CASM3C_SAA: BioMAP Diversity Plus: CASM3C Assay for serum amyloid A (SAA) Biomarker Activity (AID 2283049).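 Note: SAA protein level quantified by ELISA.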 The note with it: primary human coronary artery smooth muscle cells; actives raise or lower the signal.

Assay [9] is described as follows: BSK_CASM3C_SRB: Viability Assessment in the BioMAP Diversity Plus: CASM3C Assay (AID 2283050).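 Note: cells exposed to compound for 24 h.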 The conditions noted are these: primary human coronary artery smooth muscle cells.
Read-out in assay [10]: Thrombomodulin, THBD (gene 7056)
The assay can be described thus: BSK_CASM3C_Thrombomodulin: BioMAP Diversity Plus: CASM3C Assay for Thrombomodulin Biomarker Activity (AID 2283051).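 Note: thrombomodulin protein level measured by ELISA 24 h after dosing.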 The note with it: primary human coronary artery smooth muscle cells; actives raise or lower the signal.

Read-out in assay [11]: Tissue Factor, F3 (gene 2152)
Put plainly: BSK_CASM3C_TissueFactor: BioMAP Diversity Plus: CASM3C Assay for Tissue Factor Biomarker Activity (AID 2283052).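 Note: cell surface tissue factor protein level read by ELISA.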 The conditions noted are these: primary human coronary artery smooth muscle cells; actives raise or lower the signal.

Read-out in assay [12]: Interferon-gamma inducible Protein 10 (IP10), CXCL10 (gene 3627)
Put plainly: BSK_hDFCGF_IP10: BioMAP Diversity Plus: hDFCGF Assay for Interferon-gamma inducible Protein 10 (IP10) Biomarker Activity (AID 2283053). The conditions noted are these: primary human foreskin fibroblasts; actives raise or lower the signal. A digest of the protocol: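 Primary human foreskin fibroblasts exposed to chemicals for 24 h. IP-10 measured by ELISA; changes fitted bidirectionally against DMSO baseline.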

Read-out in assay [13]: Urokinase-type plasminogen activator receptor (uPAR), PLAUR (gene 5329)
The assay can be described thus: BSK_CASM3C_uPAR: BioMAP Diversity Plus: CASM3C Assay for Urokinase-type plasminogen activator receptor (uPAR) Biomarker Activity (AID 2283054).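 Note: cell-surface uPAR protein level quantified by ELISA.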 The conditions noted are these: primary human coronary artery smooth muscle cells; actives raise or lower the signal.

Read-out in assay [14]: Vascular cell adhesion molecule 1 (VCAM1), VCAM1 (gene 7412)
The assay can be described thus: BSK_CASM3C_VCAM1: BioMAP Diversity Plus: CASM3C Assay for Vascular cell adhesion molecule 1 (VCAM1) Biomarker Activity (AID 2283055).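 Note: VCAM-1 protein level quantified by ELISA on the cells.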 The conditions noted are these: primary human coronary artery smooth muscle cells; actives raise or lower the signal.

Read-out in assay [15]: Collagen III, COL3A1 (gene 1281)
Put plainly: BSK_hDFCGF_CollagenIII: BioMAP Diversity Plus: hDFCGF Assay for Collagen III Biomarker Activity (AID 2283056). The note with it: primary human foreskin fibroblasts; actives raise or lower the signal. In short, it runs like this: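 hDFCGF primary human dermal fibroblasts; 24 h chemical exposure; collagen III by ELISA; bidirectional curve fit vs DMSO baseline (gain or loss of signal).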

Read-out in assay [16]: Epidermal growth factor receptor (EGFR), EGFR (gene 1956)
Put plainly: BSK_hDFCGF_EGFR: BioMAP Diversity Plus: hDFCGF Assay for Epidermal growth factor receptor (EGFR) Biomarker Activity (AID 2283057). The conditions noted are these: primary human foreskin fibroblasts; actives raise or lower the signal. In short, it runs like this:
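Primary human foreskin fibroblasts (hDFCGF system), sampled 24 h after dosing; EGFR quantified by ELISA. Bidirectional fit relative to DMSO baseline; SRB total-protein staining in parallel cultures for cytotoxicity.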

Read-out in assay [17]: Interleukin-8 (IL8), CXCL8 (gene 3576)
The assay can be described thus: BSK_hDFCGF_IL8: BioMAP Diversity Plus: hDFCGF Assay for Interleukin-8 (IL8) Biomarker Activity (AID 2283058). The conditions noted are these: primary human foreskin fibroblasts; actives raise or lower the signal. In short, it runs like this:
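ELISA read-out of IL-8 from primary human foreskin fibroblast cultures taken 24 h after dosing; values are bidirectional fits relative to DMSO vehicle.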

A short description of assay [18]: BSK_hDFCGF_Proliferation: Cell Proliferation Assessment in the BioMAP Diversity Plus: hDFCGF Assay (AID 2283059).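 Note: curves fitted for both rise and fall of signal versus DMSO baseline.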 The conditions noted are these: primary human foreskin fibroblasts. A digest of the protocol:
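Sub-confluent human foreskin fibroblast cultures receive test chemical […]. Relative cell number is quantified by sulforhodamine B staining (0.1%, after 10% TCA fixation) at 560 nm, with bidirectional fitting referenced to DMSO.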

Read-out in assay [19]: Macrophage colony-stimulating factor (MCSF), CSF1 (gene 1435)
The assay can be described thus: BSK_hDFCGF_MCSF: BioMAP Diversity Plus: hDFCGF Assay for Macrophage colony-stimulating factor (MCSF) Biomarker Activity (AID 2283060). The conditions noted are these: primary human foreskin fibroblasts; actives raise or lower the signal. In short, it runs like this:
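ELISA read-out of M-CSF in human dermal foreskin fibroblast cultures, 24 h after chemical dosing; gain or loss of signal fitted bidirectionally relative to DMSO baseline.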

A short description of assay [20]: BSK_hDFCGF_SRB: Viability Assessment in the BioMAP Diversity Plus: hDFCGF Assay (AID 2283061).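 Note: cells exposed to compound for 24 h before the read.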 The conditions noted are these: primary human foreskin fibroblasts. In short, it runs like this: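 Primary human foreskin fibroblasts; 24 h post-dose; fixed 10% TCA, stained 0.1% SRB, A560 read; total protein as overt cytotoxicity measure; curves fit bidirectionally vs DMSO control.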

The structures appear in SMILES notation. The source made the active and inactive calls. Rule for the calls: active = hit-call score of the fitted dose curve at least 0.9, where 1 is the maximum; inactive = score below 0.9.

For `CCN(CC)CCNc1ccc(CNC=O)c2sc3ccc(OC)cc3c(=O)c12`, the AC50 (commonly the midpoint of the concentration-response curve, whichever way the signal moves) in [1] was 35.6 µM (active); in assay [2], 12.3 µM (active); in assay [3], 25.9 µM (active); in assay [5] it was 26.9 µM (active); in assay [6], 20 µM (active); in [8], 20.3 µM (active). Besides, the AC50 in assay [9] is 26.3 µM (active); in assay [10] it was 31.2 µM (active); in assay [11], 5.33 µM (active); in assay [12] it was 15.5 µM (active); in assay [13], 11.1 µM (active); in assay [14] it was 12 µM (active). In addition, the AC50 in assay [15] is 16.2 µM (active); in [17] it was 33.7 µM (active); in [18], 6.31 µM (active); in [19] it was 12.9 µM (active); in assay [20], 14.6 µM (active). For the same compound, the result in [4], in assay [7] and in [16] was inactive.
Take `CCOC(=O)CC(O)(CC(=O)OCC)C(=O)OCC`: the outcome in [1], in assay [2], in assay [3], in assay [4], in assay [5] and in assay [6] was inactive. Moreover, the result in assay [7], in assay [8], in assay [9], in [10], in assay [11] and in assay [12] was inactive. Also, the result in assay [13], in assay [14], in [15], in [16], in assay [18] and in assay [19] was inactive.
As to `OC1CCCCC1`, the AC50 in assay [1] was 14.8 µM (active); in assay [8] it was 23.1 µM (active). For the same compound, the result in [2], in assay [3], in [4], in assay [5], in assay [6] and in assay [7] was inactive. In addition, the outcome in assay [9], in assay [10], in assay [11], in [12], in assay [13] and in [14] was inactive. The outcome in assay [15], in assay [16], in assay [18], in assay [19] and in assay [20] was inactive.
`NC(=O)N(O)[C@@H]1C=C[C@H](Oc2cccc(Oc3ccc(F)cc3)c2)C1`: the result in [1], in assay [3], in assay [4], in assay [5], in assay [7] and in assay [8] was inactive. For the same compound, the result in [9], in assay [11], in assay [13], in assay [14], in assay [15] and in assay [16] was inactive. The AC50 is 3.95 µM (active) in assay [2]; 7.17 µM (active) in assay [6]; 9.41 µM (active) in assay [10]; 20 µM (active) in [12]; 13.3 µM (active) in assay [18]; 3.97 µM (active) in [19].
Turning to `C#C[C@]1(O)CC[C@H]2[C@@H]3CCC4=CC(=O)CC[C@@H]4[C@H]3CC[C@@]21C`, the outcome in assay [1], in assay [2], in [3], in [4], in assay [5] and in assay [7] was inactive. The result in [8], in assay [9], in [10], in [11], in assay [12] and in assay [13] was inactive. In addition, the result in [14], in assay [15], in assay [16], in assay [17], in assay [18] and in assay [19] was inactive.
`CCCCCCCCCCCCc1ccccc1S(=O)(=O)O`: the result in [1], in assay [2], in assay [3], in assay [4], in assay [5] and in [6] was inactive. For the same compound, the result in assay [7], in [8], in assay [9], in [10], in [11] and in [13] was inactive. Besides, the outcome in assay [16] was inactive. The AC50 in assay [12] is 10.6 µM (active); in assay [14] it was 11.2 µM (active); in [15], 8.62 µM (active); in assay [18] it was 9.26 µM (active); in assay [19], 11.4 µM (active).
